Results filed as inconclusive are left out. A call without a number means that no potency is given here. Calls of active or inactive are those of the source. Calls come from the whole dose curve; as a rule, active = well fitted curve in the direction sought with a large enough effect; inconclusive = small, poorly fitted or top-dose-only effect, or another doubt; inactive = no such curve, though single readings can be large; an effect the other way counts as inactive or inconclusive.
Legend:
[1] = target: Aldehyde dehydrogenase, mitochondrial (Homo sapiens) (UniProt P05091); experiment: qHTS for Inhibitors of the Aldehyde Dehydrogenase Family (ALDH2) Primary screen (AID 2061308); details: ALDH2 enzyme inhibition qHTS, 1536-well; series mostly up to 56 µM; note: nearly all actives have a fitted effect of over 55% in size; note: potency is the fitted concentration of half-maximal effect
[2] = target: Retinaldehyde dehydrogenase 3 (Homo sapiens) (UniProt P47895); experiment: qHTS for Inhibitors of the Aldehyde Dehydrogenase Family (ALDH1A3) Confirmatory screens (AID 2061311); details: ALDH inhibition qHTS; series mostly up to 46 µM; note: potency is the fitted concentration of half-maximal effect; nearly all actives have a fitted effect of over 60% in size
[3] = target: Retinaldehyde dehydrogenase 3 (Homo sapiens) (UniProt P47895); experiment: qHTS for Inhibitors of the Aldehyde Dehydrogenase Family (ALDH1A3) Primary screen (AID 2061315); details: ALDH inhibition qHTS; series mostly up to 56 µM
[4] = target: Aldehyde dehydrogenase 1A1 (Homo sapiens) (UniProt P00352); experiment: qHTS for Inhibitors of the Aldehyde Dehydrogenase Family (ALDH1A1) Confirmatory screens (AID 2061316); details: ALDH inhibition qHTS; series mostly up to 47.3 µM; note: potency is the fitted concentration of half-maximal effect; nearly all actives have a fitted effect of over 65% in size
[5] = target: Retinaldehyde dehydrogenase 3 (Homo sapiens) (UniProt P47895); experiment: qHTS for Inhibitors of the Aldehyde Dehydrogenase Family (ALDH1A3) Validation screen (AID 2061312); details: ALDH1A3 enzyme inhibition qHTS validation, fluorescence; series mostly up to 84.7 µM; note: nearly all actives have a fitted effect of over 45% in size; note: potency is the fitted concentration of half-maximal effect

In the case of `Cc1cc(C)nc(NC(=S)N2CCN(c3ccc4nonc4c3)CC2)c1`, the Potency [1] is reported as “inactive”, the Potency [2] is reported as 15.9 µM (active) and the Potency [3] is reported as “inactive”. For the same compound, the Potency [4] was 11.3 µM (active).

With `COc1ccc(C2=NC(c3ccc(Cl)cc3)C(c3ccc(Cl)cc3)N2C(=O)N2CCNC(=O)C2)c(OC(C)C)c1` (stereo not drawn) the Potency [1] was “inactive”, the Potency [5] was “inactive” and the Potency [3] was “inactive”.

For `N#Cc1ccc2[nH]c(O)c(-c3ccc(CN4CCOCC4)cn3)c2c1`, the Potency [1] was “inactive” and the Potency [5] was 10 µM (active).

For `Cc1cc(C)nc(NCc2ccc(O)c3ncccc23)c1`, the Potency [1] was 11.2 µM (active), the Potency [2] was 5.04 µM (active) and the Potency [4] was 11.3 µM (active).

In the case of `CCC(C)CNCC(=O)N1CCc2sccc2C1COc1cccc(C)c1` (stereo not drawn), the Potency [1] is reported as “inactive”, the Potency [5] is reported as “inactive” and the Potency [3] is reported as “inactive”.

In the case of `CC(C)(C)CC(C)(C)c1ccc(OCCOCC[N+](C)(C)Cc2ccccc2)cc1`, the Potency [1] is reported as “inactive”, the Potency [5] is reported as “inactive” and the Potency [3] is reported as “inactive”.

For `O=C(c1ccccc1)c1ccc2nc(NC(=O)c3csc(C4CCN(c5ncnc6ccsc56)CC4)n3)[nH]c2c1`, the Potency [1] was “inactive”, the Potency [5] was “inactive” and the Potency [3] was “inactive”.

In the case of `Cc1ccc(C(=O)N(CCCN)C(c2nc3cc(Cl)ccc3c(=O)n2Cc2ccccc2)C(C)C)cc1` (stereo not drawn), the Potency [1] is reported as “inactive”, the Potency [5] is reported as “inactive” and the Potency [3] is reported as “inactive”.

With `C=CC(=O)Nc1cccc(CN2C(=O)N(c3c(Cl)c(OC)cc(OC)c3Cl)Cc3cnc(NCCCCN(CC)CC)nc32)c1` the Potency [1] was “inactive”, the Potency [5] was “inactive” and the Potency [3] was “inactive”.

In the case of `CCS(=O)c1nc(-c2cccc(OCc3ccccc3)c2)cc(C(F)(F)F)n1` (stereo not drawn), the Potency [1] is reported as “inactive”, the Potency [5] is reported as “inactive” and the Potency [3] is reported as “inactive”.

In the case of `COc1cc(/C=C/C(=O)N2CCN(CC(=O)N3CCCC3)CC2)cc(OC)c1OC`, the Potency [1] is reported as “inactive”, the Potency [5] is reported as “inactive” and the Potency [3] is reported as “inactive”.
